Experimental data: ChEMBL document CHEMBL4513149, “CO-ADD screening of MMV (CH) - MMV compounds” (2021)
Measured potencies and affinities stand elsewhere.

Key:
Staphylococcus aureus = details: Concentration 20 uM; ASSAY_TEST Inhibition of Bacterial Growth; detection method Absorption (OD600); MEDIA CAMHB; plate type 384well; NBS; CORNING #3640; time 18 hr
Escherichia coli = details: Concentration 20 uM; ASSAY_TEST Inhibition of Bacterial Growth; detection method Absorption (OD600); MEDIA CAMHB; plate type 384well; NBS; CORNING #3640; time 18 hr

| Compound | Inhibition (Staphylococcus aureus) [%] | Inhibition (Escherichia coli) [%] |
| --- | --- | --- |
| O=C(OCc1ccccc1)N1CCC(c2cc(-c3ccncc3)c(-c3ccc(F)cc3)[nH]2)CC1 | 3.21 | 4.05 |
| CS(=O)(=O)c1cccc(-c2cnc3[nH]cc(-c4ccc(CCC(=O)O)cc4)c3c2)c1 | 21.11 | 7.22 |
| COc1ccc(CN2CCOc3ccc(C(C)(O)CN(C)C)cc3C2)cc1C (stereo not drawn) | 19.53 | 9.29 |
| Cc1[nH]c2cc(F)cc(F)c2c(=O)c1-c1ccc(Oc2ccc(OC(F)(F)F)cc2)cc1 | 11.17 | -0.95 |
| CC1CCCCN1C(=O)NCCc1coc(-c2ccc(F)cc2)n1 (stereo not drawn) | 23.75 | 7.62 |
| CC(C)/N=c1\cc2n(-c3ccc(Cl)cc3)c3ccccc3nc-2cc1Nc1ccc(Cl)cc1 [CLOFAZIMINE] | 59.44 | 9.66 |
| O=C(NCCc1ccn(-c2ccccc2)n1)C1CCCCC1 | 6.55 | 2.39 |
| CC(=O)Nc1ccc(NC(=O)c2cc(-c3cc(Cl)ccc3O)n[nH]2)cc1 | 5.62 | 10.03 |
| CCC(Sc1nc2ccccc2o1)C(=O)Nc1nccs1 (stereo not drawn) | 18.2 | 11.9 |
| COc1ccc(C2=NCCN2)cc1-c1cn(-c2cccc(C3=NCCN3)c2)nn1.O=C(O)C(F)(F)F.O=C(O)C(F)(F)F | 20.97 | 10.7 |
| CCOc1ccc(OCC(=O)Nc2cc(C)cc(C)c2)cc1 | 14.06 | 3.81 |
| CCc1nc2ccc(C(=O)NCc3ccc4c(c3)OCO4)cn2c1N(C)Cc1cccs1 | 4.69 | -1.74 |
| Cc1ccc2nc(C)c(-c3ccn(Cc4ccccc4)n3)n2c1 | 13.47 | 10.25 |
| CC(C)(C)c1cc(C(=O)N2CCN(c3nccnc3C#N)CC2)n(Cc2ccccc2)n1 | 20.75 | 10.32 |
